Screens: PubChem, National Center for Advancing Translational Sciences (NCATS)
HepG2 viability: qHTS for Inhibitors of TGF-b: Cytotox Counterscreen. HepG2 CAGA-GFP viability, ATP luminescence, 18 h. Potency, µM (doses to about 46.1 µM), for the others: at the highest dose activity change, negative = cytotoxicity, usual class: cytotoxic. hit rate 0.76% among 410,000
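CellTiter-Glo luminescence gave cytotoxicity after 18 hours at 37 degrees C. The cells were HepG2 CAGA-GFP in 1% FBS DMEM, stimulated with 500 pg/mL TGF-beta after compound addition. %Activity was normalised to no-cell wells (complete cell-killing) and DMSO (no toxicity), and curves were fitted and classified.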
ATXN2 expr inh: Primary qHTS for Inhibitors of ATXN expression. HEK-293 ATXN2-luciferase reporter, luminescence, 24 h. hit rate 0.72% among 360,000. AID 1745845, 2022. Potency, µM (highest dose often 57 µM), inactives show top-dose activity change, negative = inhibition, hits mostly inhibitors; further: on the % scale 0 is the no-effect control and ±100 the full control effect; nearly all actives have a fitted effect of over 55% in size
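ATXN2-luciferase reporter cells (luciferase flanked by upstream and downstream ATXN2 gene portions) were treated 24 h at 37 °C with compounds at up to 57 uM. SteadyGlo luminescence gave expression; GF-AFC fluorescence gave viability.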
TDP1 cell CPT: qHTS for Inhibitors of human tyrosyl-DNA phosphodiesterase 1 (TDP1): qHTS in cells in presence of CPT | chicken DT40 Tdp1-/-;hTDP1 cells + 20 nM CPT, ATP luminescence, 48 h | Potency, µM (series often up to 46.2 µM), inactives show at the top dose activity change, negative = growth inhibition, most hits filed as inhibitors | hit rate 12% among 420,000; further: on the % scale 0 is the no-effect control and ±100 the full control effect; nearly all actives have a fitted effect of over 55% in size
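Chicken DT40 Tdp1-/- cells stably complemented with human TDP1 were seeded at 400 cells/well in medium containing 20 nM camptothecin, exposed to pin-transferred compounds, and grown at 37 °C for at least 48 hr. Viability was read as ATP luminescence.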
TGFb inhibitor: qHTS for Inhibitors of TGF-b; HepG2 CAGA-GFP TGF-b/SMAD3 reporter, GFP fluorescence, 18 h; TGF-beta stimulated, 500 pg/mL final; Potency, µM (top dose mostly 46.1 µM), for the others: at the top dose activity, negative = inhibition, usual class: inhibitors; hit rate 1.2% among 410,000; AID 588855, 2011; further: on the % scale 0 is the no-effect control and ±100 the full control effect; nearly all actives have a fitted effect of over 65% in size
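HEPG2 CAGA-GFP reporter cells (1000/well, DMEM with 1% FBS) received compounds, then recombinant TGF-beta at 500 pg/mL final for 18 hours at 37 degrees C. Per-cell GFP summed per well was normalised to unstimulated and stimulated DMSO controls before curve fitting.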
S2 tox: Viability Counterscreen for Primary qHTS for Inhibitors of ATXN expression | S2 cells (HEK-293 line with an ATXN2-luciferase reporter) viability, CellTiter-Fluor protease fluorescence, 24 h | Potency, µM (series often up to 56.7 µM), usual class: cytotoxic | hit rate 0.49% among 400,000 | AID 651635, 2014; further: nearly all actives have a fitted effect of over 40% in size
TDP1 cell noCPT: qHTS for Inhibitors of human tyrosyl-DNA phosphodiesterase 1 (TDP1): qHTS in cells in absence of CPT; hit rate 15% among 420,000; AID 686978, 2013; DT40 Tdp1-/- hTDP1 cells, no CPT, ATP luminescence, 48 h; Potency, µM (titrated, usually from 46.2 µM), without a hit: at the highest dose activity change, negative = growth inhibition, actives largely listed as inhibitors; further: on the % scale 0 is the no-effect control and ±100 the full control effect; nearly all actives have a fitted effect of over 55% in size
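Stably hTDP1-transfected Tdp1-null chicken DT40 cells were treated with library compounds minus camptothecin and grown for at least 48 hr at 37 °C, after which cellular ATP was quantified by luminescence.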
Numbers without * were called inactive; i = inactive; ? = inconclusive; . = no result shown; ! = not confirmed by another sample; [ ] = remark or other dose. Sampled rows, rich in hits. Any-hit rate of the full collection: about 17%. The call rests on the fitted dose curve; in most records, active means well fitted curve in the direction sought with a large enough effect; inconclusive means small, poorly fitted or top-dose-only effect, or another doubt; inactive means no such curve, though single readings can be large; an effect the other way counts as inactive or inconclusive. Potency means the concentration at half of the fitted maximal effect.

SMILES | HepG2 viability | ATXN2 expr inh | TDP1 cell CPT | TGFb inhibitor | S2 tox | TDP1 cell noCPT
Cc1nnc(NC(=O)c2nc(S(=O)(=O)Cc3ccccc3)ncc2Cl)s1 | -130% | ? | 9.2µM* | ? | 32µM* | 12µM*
COC(=O)[C@]12CCCCC=C1N(Cc1ccccc1)C(=O)[C@H](CC(=O)NCc1cccc3ccccc13)C2 | . | -15% | ? | . | ? | 18µM*
CC(=O)c1ccc(Sc2nnnn2-c2ccccc2)c([N+](=O)[O-])c1 | -80% | 24% | 2.6µM* | 0% | i | 2.3µM*
COc1ccc(C(=O)NC2CCCN(Cc3ccccc3F)C2)c(OC)c1OC (configuration not stated) | -38% | -8% | ? | ? | i | 5.2µM*
COc1ccc(CCNC(=O)c2cc3c(=O)n4ccccc4nc3n(CC3CCCO3)c2=N)cc1 (configuration not stated) | -21% | -11% | 21µM* | 2% | i | 26µM*
CCOc1ccc(NC(=O)Cn2c(=O)n(CCCCC(=O)NCc3ccc4c(c3)OCO4)c(=O)c3ccccc32)cc1 | -40% | ? | ? | ? | i | -24%
C[N+](C)(C)CCC(=O)N1C/C(=C/c2ccccc2)C(=O)/C(=C\c2ccccc2)C1 | -100% | 8.4µM* | 0.65µM* | 7.9µM* | . | 0.92µM*
COc1ccc(Nc2nc(N3CCN(S(=O)(=O)N(C)C)CC3)nc3ccccc23)cc1 | -31% | -38% | 12µM* | -21% | ? | 8.2µM*
CCOC(=O)c1sc(NC(=O)c2cccc(S(=O)(=O)N(CC)CC)c2)cc1C | -11% | 2% | 2.6µM* | 16% | ? | 4.6µM*
COc1ccc(C(=O)c2coc3ccc(O)c(CN4CCOCC4)c23)cc1 | -22% | -19% | 12µM* | -10% | i | ?
Fc1ccc(-c2nc3c4ccccc4ccn3c2CC2CCCCC2)cc1 | -36% | 36% | 15µM* | -25% | ? | 21µM*
COc1ccc(-n2c(SCC(=O)NCc3ccccc3)nc3n[nH]c(C)c3c2=N)cc1 | -21% | . | 6.5µM* | -13% | . | 6.5µM*
Cc1ccc(-c2nnc(N3CCN(C(=O)c4cccs4)CC3)c3ccccc23)cc1 | -20% | . | ? | ? | i | 23µM*
Cc1ccc(NC(=O)Cn2ccnc2)cc1C | 1% | . | -9% | 1% | i | ?
Cc1ccc(NS(=O)(=O)c2c(C)nc3sc(C)cn3c2=O)c(C)c1 | -17% | . | 18µM* | -3% | . | 18µM*
CC1CCN(CC(O)COC2CC(C)CCC2C(C)C)CC1 (configuration not stated) | -24% | -14% | ? | -14% | i | 16µM*
CC(C)(C)NC(=O)NC12CC3CC(CC(C3)C1)C2 | -18% | . | 5% | -20% | i | -9%
CC1=C(C(=O)NCc2cccc(F)c2)C2(CCCCCC2)OC1=O | -13% | . | -30% | ? | . | -25%
COc1cc(C(=O)OCCCN2CCCN(CCCOC(=O)c3cc(OC)c(OC)c(OC)c3)CC2)cc(OC)c1OC | -43% | -10% | 17µM*! | 25% | ? | 24µM*
CCOC(=O)c1cc(-c2ccc(OC)cc2)n(CCC(=O)NCc2ccccc2OC)c1C | -21% | ? | 26µM* | ? | ? | ?
CCCS(=O)(=O)NC(=O)C1(C)CCCN(C(=O)c2cccc(Cl)c2)C1 (configuration not stated) | 6% | 14% | 17% | 4% | i | -12%
O=C(OCCCOC(=O)c1ccc(O)cc1)c1ccc(O)cc1 | -11% | -4% | -21% | 0% | i | -9%
O=C(O)CSc1c(-c2ccccc2)c2cc(Cl)ccc2[nH]c1=O | 2% | -6% | -4% | -1% | i | -4%
Oc1ccc(Nc2nc(NCC3CCCO3)c3ccccc3n2)cc1 (configuration not stated) | -41% | 3% | 23µM* | -3% | ? | 16µM*
COc1ccc(C2C(=O)N(C3CCCCCC3)CC(=O)N2Cc2ccc(C)cc2)cc1OC (configuration not stated) | -24% | . | 23µM* | -8% | . | 23µM*
SMILES | HepG2 viability | ATXN2 expr inh | TDP1 cell CPT | TGFb inhibitor | S2 tox | TDP1 cell noCPT
O=C(Cn1cc([N+](=O)[O-])ccc1=O)N1CCc2ccccc21 | -36% | -3% | 1% | -15% | i | -4%
O=C(c1cc(COc2ccc3ncccc3c2)on1)N1CCC[C@H]1CO | -2% | 11% | 6.5µM* | ? | ? | 8.2µM*
CNC(=O)c1ccc(=O)n(Cc2cccc(C(F)(F)F)c2)c1 | -10% | 1% | 25% | 3% | i | 3%
Nc1ncnc2c1ncn2[C@@H]1O[C@H](C(=O)NCCc2ccc(F)cc2)[C@@H](O)[C@H]1O | 0% | 6% | -2% | 4% | i | 1%
Cc1cc([C@@H](C)Nc2ccccc2C(=O)O)c2nc(N3CCOCC3)cc(=O)n2c1 | . | -4%[116 µM] | . | . | . | .
O=C(Cc1cccs1)NCCS(=O)(=O)N1CCN(c2ccccc2F)CC1 | -11% | -6% | 7.3µM* | -6% | i | 5.8µM*
C=CCN(c1ccccc1)S(=O)(=O)c1cccc(C(=O)NCC2CCCO2)c1 (configuration not stated) | -9% | -5% | -29% | -4% | i | -12%
Cc1ccc(CN2C(=O)C(=O)c3cc(C)ccc32)cc1 | -14% | 4% | 0.58µM* | ? | ? | 0.65µM*
O=C(CCl)Nc1c(C(=O)Nc2ccc3c(c2)OCCO3)oc2ccccc12 | 16µM* | -33% | 5.2µM* | ? | ? | 10µM*
CN(C)c1ccc(N=C/C=C2\N(C)c3ccccc3C2(C)C)cc1 | -39% | -1% | 5.2µM* | ? | ? | 4.1µM*
CC(C)CC(NS(=O)(=O)c1ccc2c(c1)oc(=O)n2C)C(=O)NCCc1ccc(Cl)cc1 (configuration not stated) | 1% | -7% | ? | -24% | i | -4%
OCC1OC(n2cnc3c(SCc4ccccc4)nc(F)nc32)C(O)C1O (configuration not stated) | 3% | 2% | -26% | 3% | i | -13%
O=C(c1ccccc1)c1cc(Cl)ccc1N1C(=O)C=CC1=O | -88% | -17% | 2.3µM* | ? | ? | 1.2µM*
CCCCN1CC[C@@H]2C=CC[C@H](C(=O)OC)[C@@H]2C1=O | -2% | 3% | -16% | -4% | i | -5%
CCOC(=O)c1c(C)oc2nc(C)nc(NCCCN3CCN(c4cc(Cl)ccc4C)CC3)c12 | -36% | 5% | ? | ? | i | -14%
Clc1ccc(CN2CCN(c3ncccn3)CC2)cc1Cl | -1% | -6% | -25% | -16% | i | ?
Nc1ccc(NC(=O)c2ccc(C(=O)Nc3ccc(N)cc3)cc2)cc1 | -24% | 2% | 0% | 3% | i | -3%
